Measured values published in PubChem BioAssay AID2535 (National Center for Advancing Translational Sciences (NCATS), 2010).
Active and inactive are the calls of the source. Calls come from the whole dose curve; as a rule, active = well fitted curve in the direction sought with a large enough effect; inconclusive = small, poorly fitted or top-dose-only effect, or effect the other way, or another doubt; inactive = no such curve, though single readings can be large or run the other way.

biological target: Pyruvate kinase PKLR (Homo sapiens) (UniProt P30613); assay: Secondary Concentration-Response Assay for Activators of Human Liver Pyruvate Kinase: for Probe SAR; details: purified hPK-L, ATP production, Kinase-Glo luminescence; series mostly up to 58.3 µM
Sequence (P30613 whole entry, looked up): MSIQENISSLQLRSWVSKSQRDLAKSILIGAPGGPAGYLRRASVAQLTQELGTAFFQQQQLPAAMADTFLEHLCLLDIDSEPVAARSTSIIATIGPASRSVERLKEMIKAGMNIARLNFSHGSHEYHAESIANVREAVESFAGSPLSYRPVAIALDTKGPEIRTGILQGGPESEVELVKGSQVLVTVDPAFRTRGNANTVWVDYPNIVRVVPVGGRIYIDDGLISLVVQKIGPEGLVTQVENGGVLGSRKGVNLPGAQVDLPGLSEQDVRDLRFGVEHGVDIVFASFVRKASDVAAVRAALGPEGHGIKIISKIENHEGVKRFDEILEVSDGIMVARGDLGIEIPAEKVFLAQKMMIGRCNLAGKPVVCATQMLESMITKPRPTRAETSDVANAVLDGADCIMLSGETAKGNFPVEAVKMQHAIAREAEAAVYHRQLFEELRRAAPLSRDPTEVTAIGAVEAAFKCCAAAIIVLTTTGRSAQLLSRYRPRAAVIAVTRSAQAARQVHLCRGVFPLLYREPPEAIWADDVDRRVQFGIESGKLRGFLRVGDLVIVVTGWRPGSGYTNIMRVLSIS
Source text: NIH Chemical Genomics Center [NCGC]
Matthew G. Vander Heiden, M.D., Ph.D. [Harvard Medical School, 77 Avenue Louis Pasteur, Boston, MA 02115]
Human pyruvate kinase liver (hPK-L) enzyme was supplied as a highly purified (>95% pure) preparation from Harvard Medical School and assayed for its ability to generate ATP from ADP using phosphoenolpyruvate (PEP) as a substrate. ATP generation was detected in a coupled reaction by luciferase-mediated luminescence, an ATP-dependent process. Pyruvate kinase substrates, PEP and ADP, were present in the assay at Km and approximately 10-fold below Km respectively. The enzyme was assayed at an intermediate level of activity to screen for both inhibitors and activators.
NCGC Assay Protocol Summary for L-isoform:
Three uL of substrate mix (at r.t.) in assay buffer (50 mM Imidazole pH7.2, 50 mM KCl, 7 mM MgCl2, 0.01% Tween 20, 0.05% BSA) was dispensed into white solid bottom 1,536 well microtiter plates so that the final concentrations of substrates in the assay were 0.1 mM ADP and 0.5 mM PEP. 23 nL of compound were delivered by a pin tool and 1 uL of enzyme mix (final concentration of 0.1 nM) in assay buffer (4 degree Celsius) was added. Plates were incubated at room temperature for 1 hour. Two uL of detection mix (Kinase-Glo, Promega; at 4 degree Celsius protected from light) was added and luminescence read by a ViewLux (Perkin Elmer) at 1 second exposure/plate. Data were normalized to the uninhibited (row 31). Additionally, a no enzyme and 5-fold enzyme control was dispensed in row 32, split equally between the two conditions.

outcome, inactive:
O=C1c2ccccc2C(=O)N1c1cccc2cnccc12, CNc1cccc(S(=O)(=O)N2CCCN(S(=O)(=O)c3ccc4c(c3)OCCO4)CC2)c1, O=C1CCc2cc(S(=O)(=O)Nc3ccccc3Cl)ccc2N1, COc1ccc(S(=O)(=O)Nc2ccc(C)c(C)c2)cc1, O=C1CCc2cc(S(=O)(=O)Nc3ccc4c(c3)CCC4)ccc2N1, Cc1ccc(Cl)cc1NS(=O)(=O)c1cc2c(cc1Cl)CCC(=O)N2, Cc1ccc(NS(=O)(=O)c2ccc3c(c2)N(C)C(=O)CO3)cc1C, Cc1ccc(N(C)S(=O)(=O)c2ccc3c(c2)CCC(=O)N3)cc1C, Cc1ccc(NS(=O)(=O)c2cc3c(cc2N(C)C)CCC(=O)N3)cc1C, Cc1ccc(NS(=O)(=O)c2ccc(N3CCCC3=O)cc2)cc1C, COc1ccc(Nc2c(-c3ccc(C)o3)nc3ccccn23)cc1, O=C1CCc2cc(S(=O)(=O)Nc3cccc(B(O)O)c3)ccc2N1, COc1cc(F)c(S(=O)(=O)N2CCCN(S(=O)(=O)c3cccc(N)c3)CC2)c(F)c1, Cc1ccc(NS(=O)(=O)c2cccc(Cl)c2)cc1C, COc1cccc(Cn2ncc3c4sc(S(C)=O)cc4n(C)c3c2=O)c1 (stereo not given), O=C1c2ccccc2C(=O)N1c1ccccn1, O=C1c2ccccc2C(=O)N1c1cccc2cccnc12, Cc1ccc(-c2nc3ccc(Cl)cn3c2Nc2ccccc2)o1, CNc1cccc(S(=O)(=O)N2CCN(S(=O)(=O)c3ccc4c(c3)OCCO4)CC2)c1, COc1ccccc1NS(=O)(=O)c1ccc2c(c1)CCC(=O)N2, O=C1CCc2cc(S(=O)(=O)Nc3ccc4ccccc4c3)ccc2N1, Cc1ccc(NS(=O)(=O)c2ccc3c(c2)CC(=O)N3C)cc1C, O=C1c2ccccc2C(=O)N1c1ccccc1O, O=C1c2ccccc2C(=O)N1c1cnc2ccccc2c1, CN(C)c1cccc(S(=O)(=O)N2CCCN(S(=O)(=O)c3ccc4c(c3)OCCO4)CC2)c1, Cc1ccc(NS(=O)(=O)c2cc3c(cc2F)NC(=O)CC3)cc1C, O=S1(=O)N=C(Oc2ccc(Cl)cc2)c2ccccc21, COc1ccc(N2C(=O)c3ccccc3C2=O)cc1, Cc1ccc(NS(=O)(=O)c2cc3c(cc2Cl)CCC(=O)N3)cc1Cl, O=C1CCc2cc(S(=O)(=O)NCc3ccccc3)ccc2N1, O=C1CCc2cc([S+](=O)([O-])NC3CCOCC3)ccc2N1, O=C1CCc2cc(S(=O)(=O)Nc3ccc4ncccc4c3)ccc2N1, O=C1CCc2cc(S(=O)(=O)Nc3cccc4ccccc34)ccc2N1, Cc1ccc(-c2nc3ccccn3c2Nc2ccc(F)cc2)o1, COc1cccc(Cn2ncc3c4sc(SC)cc4n(C)c3c2=O)c1, Cc1ccc(NS(=O)(=O)c2cc3c(cc2-c2ccccc2)NC(=O)CO3)cc1C, O=C1CCc2cc(S(=O)(=O)Nc3ccccc3F)ccc2N1, Cc1ccc(NS(=O)(=O)c2ccc3c(c2)N(C)CCO3)cc1C, O=C1CCc2cc(S(=O)(=O)Nc3ccccn3)ccc2N1, O=C1c2ccccc2C(=O)N1c1cccc2ncccc12
